Experimental findings from the supplement of paper PMC10515830 are described below.

Molecules are shown by their SMILES. Where a name gives a salt, the structure may show the parent alone.

What all share (conditions): 10 µM; exposure time 6 h
Experiment [1] deals with Danio rerio larvae (5 dpf). Kind of experiment: difference in excitability vs DMSO (percentage points); higher = more excitable than DMSO. In a few lines: (§1)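 Wild-type zebrafish larvae at 5 dpf were kept in 96-well plates and exposed for 6 h to 100 µL egg water holding library compound at a final concentration of 10 µM. From 3 h into exposure, the plates were held at 28.5 ℃ and photographed every 6 s through a 3-h programme of moving lines and 100 ms, 400Hz tones. Each behaviour was scored by Z-LaP Tracker, a DeepLabCut model, and averaged over 48 larvae per compound. Every value gives the compound mean minus the vehicle control mean, in percentage points.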

The subject of experiment [2] is Danio rerio larvae (5 dpf). Put plainly: difference in startle response vs DMSO (percentage points); higher = stronger startle than DMSO. In a few lines:
as §1

Experiment [3] deals with Danio rerio larvae (5 dpf). Kind of experiment: difference in activity during first hour vs DMSO (percentage points); higher = more activity than DMSO. In a few lines: as §1
Experiment [4] relates to Danio rerio larvae (5 dpf). Put plainly: difference in habituation to acoustic stimuli vs DMSO (percentage points); higher = more habituation than DMSO. The method in brief:
as §1

The subject of experiment [5] is Danio rerio larvae (5 dpf). Kind of experiment: difference in combined optomotor response to red, green and blue moving lines vs DMSO (percentage points); higher = stronger optomotor response than DMSO. In a few lines:
as §1

As for `CCC(=O)OCC(=O)[C@@]1(OC(=O)CC)[C@H](C)C[C@H]2[C@H]3[C@H]([C@@H](O)C[C@@]21C)[C@@]1(C)C=CC(=O)C=C1C[C@H]3Cl` [Alclometasone Dipropionate], the difference in excitability in experiment [1] stood at 3.59. Also, the “difference in startle response” value in experiment [2] came to 5.9. Also, the “difference in activity during first hour” value in experiment [3] was -1.03. In experiment [4], the “difference in habituation to acoustic stimuli” value (“difference in habituation” for short) was -0.676. The difference in experiment [5] came to 5.42.
The matching figures for `CCCCN1CCCCC1C(=O)Nc1c(C)cccc1C` (stereo not given) [Bupivacaine]: 0.996, -2.63, 13.4, 2.63 and 6.71.
The matching figures for `CCN(CC)CCOC(=O)C1(C2CCCCC2)CCCCC1` [Dicyclomine (hydrochloride)]: 9.55, -4.86, -8.86, -5.06 and -3.96.
For the compound `O=C1CN(/N=C/c2ccc(-c3ccc([N+](=O)[O-])cc3)o2)C(=O)N1` [Dantrolene (sodium salt)], the difference in excitability in experiment [1] worked out at 9.39. The “difference in startle response” value in experiment [2] stood at 1.23. In experiment [3], the “difference in activity during first hour” value was -7.55. Moreover, the “difference in habituation” value in experiment [4] came out at 0.0919. The difference in experiment [5] worked out at 0.433.
`CCCCCCCC/C=C\CCCCCCCC(=O)NCCO` [Oleoyl Ethanolamide] showed a difference in excitability in experiment [1] of 3.95. For the same compound, the “difference in startle response” value in experiment [2] was 1.17. Also, in experiment [3], the “difference in activity during first hour” value came out at 2.47. Also, in experiment [4], the “difference in habituation” value is -3.04. Besides, the difference in experiment [5] was -0.503.
`O=c1[nH]cnc2c1ncn2[C@H]1CC[C@@H](CO)O1` [Didanosine]: in experiment [1], the difference in excitability came out at 1.69. The “difference in startle response” value in experiment [2] was -3.05. In experiment [3], the “difference in activity during first hour” value was 4.04. Moreover, the “difference in habituation” value in experiment [4] was -1.02. The difference in experiment [5] came to 4.2.
The matching figures for `CCOC(=O)[C@H](CCc1ccccc1)N[C@H]1CCc2ccccc2N(CC(=O)O)C1=O` [Benazepril (hydrochloride)]: 7.01, 3.34, -2.03, -3.43 and -7.74.
As to `CC(=O)OC[C@H]1O[C@@H]([S-])[C@H](OC(C)=O)[C@@H](OC(C)=O)[C@@H]1OC(C)=O.CCP(CC)CC.[Au+]` [Auranofin], the difference in excitability in experiment [1] is 6.43. For the same compound, the “difference in startle response” value in experiment [2] is -4.17. In addition, in experiment [3], the “difference in activity during first hour” value was found to be 11. Further, the “difference in habituation” value in experiment [4] came to 2.14. In experiment [5], the difference is -5.02.
For `CCOc1nc2cccc(C(=O)OC(C)OC(=O)OC3CCCCC3)c2n1Cc1ccc(-c2ccccc2-c2nn[nH]n2)cc1` (stereo not given) [Candesartan Cilexetil], the difference in excitability in experiment [1] stood at 12.4. Besides, the “difference in startle response” value in experiment [2] was -6.23. Besides, the “difference in activity during first hour” value in experiment [3] was -2.86. Further, in experiment [4], the “difference in habituation” value was -2.83. The difference in experiment [5] was -2.76.
The compound `COc1cccc2c1C(=O)c1c(O)c3c(c(O)c1C2=O)C[C@@](O)(C(=O)CO)C[C@@H]3O[C@H]1C[C@H](N)[C@H](O)[C@H](C)O1` [Doxorubicin (hydrochloride)] had a difference in excitability in experiment [1] of 6.65. Moreover, the “difference in startle response” value in experiment [2] came to 3.55. Moreover, the “difference in activity during first hour” value in experiment [3] was -7.11. Also, in experiment [4], the “difference in habituation” value was determined as 6.05. In addition, the difference in experiment [5] is -4.42.
The compound `C[C@@H]1CCN(C(=O)CC#N)C[C@@H]1N(C)c1ncnc2[nH]ccc12` showed a difference in excitability in experiment [1] of -2.24. For the same compound, the “difference in startle response” value in experiment [2] was -4.49. Further, the “difference in activity during first hour” value in experiment [3] was -6.58. The “difference in habituation” value in experiment [4] is -6.59. Moreover, the difference in experiment [5] is 6.98.
Turning to `CCCCC1=NC2(CCCC2)C(=O)N1Cc1ccc(-c2ccccc2-c2nnn[nH]2)cc1` [Irbesartan], the difference in excitability in experiment [1] was 5.86. Also, the “difference in startle response” value in experiment [2] is -3.98. Moreover, in experiment [3], the “difference in activity during first hour” value stood at 6.09. The “difference in habituation” value in experiment [4] was -4.93. Besides, in experiment [5], the difference was found to be 5.61.
The matching figures for `Nc1nc(O)c2ncn(CCC(CO)CO)c2n1` [Penciclovir]: 7.86, 12.1, 13.9, -1.73 and 11.3.
The matching figures for `CNC(=O)c1cc(Oc2ccc(NC(=O)Nc3ccc(Cl)c(C(F)(F)F)c3)c(F)c2)ccn1` [Regorafenib]: 20.9, -2.66, -3.38, -6.09 and 1.15.
The matching figures for `Cc1c(C(=O)Nc2ccc(N3C[C@@H](C)O[C@@H](C)C3)nc2)cccc1-c1ccc(OC(F)(F)F)cc1` [LDE225 (phosphate)]: 13, -4.4, -2.84, -4.9 and 3.16.
`COCCCC/C(=N\OCCN)c1ccc(C(F)(F)F)cc1` [Fluvoxamine (maleate)]: in experiment [1], the difference in excitability amounted to 13.2. The “difference in startle response” value in experiment [2] is -1.76. The “difference in activity during first hour” value in experiment [3] was -21.1. The “difference in habituation” value in experiment [4] is -3.73. Moreover, in experiment [5], the difference was found to be 5.3.
Regarding `N[C@@H]1CCCCN(c2c(F)cc3c(=O)c(C(=O)O)cn(C4CC4)c3c2Cl)C1` [Besifloxacin (hydrochloride)], the difference in excitability in experiment [1] is 13. In addition, in experiment [2], the “difference in startle response” value stood at 0.0054. For the same compound, in experiment [3], the “difference in activity during first hour” value is 5.97. Besides, the “difference in habituation” value in experiment [4] was -5.08. Besides, the difference in experiment [5] worked out at 0.455.
With `Clc1cccc(Cl)c1NC1=NCCN1` [Clonidine (hydrochloride)], the difference in excitability in experiment [1] was determined as 9.22. Besides, in experiment [2], the “difference in startle response” value was 3.55. The “difference in activity during first hour” value in experiment [3] is -11.7. Besides, in experiment [4], the “difference in habituation” value is 0.121. Also, in experiment [5], the difference came out at 6.82.
The matching figures for `CN(CCOc1ccc(CC2SC(=O)NC2=O)cc1)c1ccccn1` (stereo not given) [Rosiglitazone]: 6.79, -7.02, 26.9, -12.6 and -6.71.
The matching figures for `Oc1c(Cl)cc(Cl)c(Cl)c1Cc1c(O)c(Cl)cc(Cl)c1Cl` [Hexachlorophene]: 8.13, -9.45, -18.6, -9.66 and -15.6.
The matching figures for `CN1CCC[C@H]1c1cccnc1` (racemic) [(±)-Nicotine]: 9.04, -8.45, 50, -10.6 and -14.9.
With `O=c1[nH]c(=O)n([C@H]2C[C@H](O)[C@@H](CO)O2)cc1C(F)(F)F` [Trifluorothymidine], the difference in excitability in experiment [1] is -0.163. The “difference in startle response” value in experiment [2] was -3.06. Also, the “difference in activity during first hour” value in experiment [3] turned out to be 5.45. For the same compound, the “difference in habituation” value in experiment [4] is -4.69. The difference in experiment [5] worked out at 1.93.
The matching figures for `CNC(=O)c1cc(Oc2ccc(NC(=O)Nc3ccc(Cl)c(C(F)(F)F)c3)cc2)ccn1` [Sorafenib]: 19.5, -6.25, -3.15, -3.01 and -2.71.
The matching figures for `COc1cc(Nc2c(C#N)cnc3cc(OCCCN4CCN(C)CC4)c(OC)cc23)c(Cl)cc1Cl` [Bosutinib]: 10.4, 1.86, -11.7, -5.15 and 2.77.
The matching figures for `C[C@@H](O[C@H]1OCCN(Cc2n[nH]c(=O)[nH]2)[C@H]1c1ccc(F)cc1)c1cc(C(F)(F)F)cc(C(F)(F)F)c1` [Aprepitant]: 9.22, -5.06, 6.23, -3.45 and 4.82.
